Records with an inconclusive call do not appear. Activity calls are given as the source filed them. Calls follow the shape of the dose curve; as a rule, active = well fitted inhibition curve with a large enough effect; inconclusive = small, poorly fitted or top-dose-only effect, or effect the other way, or another doubt; inactive = no such curve, though single readings can be large or run the other way.
Assay: Confirmation Concentration-Response Assay for lipid storage modulators; also: nearly all actives have a fitted effect of over 80% in size
Details: Drosophila S3 cells, lipid droplet BODIPY/CellTracker ratio, 18-24 h
Source text: NIH Molecular Libraries Probe Production Centers Network [MLPCN] NIH Chemical Genomics Center [NCGC] MLPCN Grant: 1 R03 MH085686-01 Assay Submitter (PI): Beller, Mathias; Max-Planck-Institut fur Biophysikalische Chemie NCGC Assay Overview: Storing lipids as a reservoir for energy or the anabolism of elementary metabolites is a common feature of probably all cells and is conserved from bacteria to humans. The universal cellular lipid storage organelle is the so-called lipid storage droplet (LD). Although ubiquitous, LDs share a simple structure composed of a hydrophobic core that harbors the storage lipids, which is shielded by a droplet-specific phospholipid monolayer to which proteins are attached. […] Exo1 identified in the primary screen (AID 1519) and several analogs were measured in the lipid storage assay as 24-point concentration-response curves to confirm potency and SAR.
We dispensed 4 uL of cells at 1.25 x 10^6 cells/mL into LoBase Aurora COC 1,536-well plates (black walled, clear bottom) with a bottle-valve solenoid-based dispenser (Aurora) to obtain 5,000 cells/well. […] Fluorescence was detected by excitation of the fluorophores with a 488-nm laser on an Acumen Explorer (TTP Lab Tech). […] Cells were detected using channel 3 (575- 640 nm) with 5-um width and 100-um depth filters. The ratio of the total intensity in PMT channel 1 over total intensity of channel 3 was also calculated. […]
Potency is read from the fitted curve at half-maximal effect.

SMILES	Potency
COc1cc2c(cc1OC)[C@@H]1C(=O)c3ccc4c(c3O[C@@H]1CO2)C[C@H](C(C)C)O4	0.0499 µM (active)
O=C(Nc1cccc(Cl)c1)OC1CN2CCC1CC2 (configuration not stated)	8.88 µM (active)
